Most compounds without a hit are left out; they make up all but 9.6% or so of the library.
PostGolgi ctrl: growth of the yeast control strain, post-Golgi counter-screen. efflux-deficient yeast background strain, growth absorbance A615, 16 h. hit rate 5% among 98,000. inhibition, % at 10 µM
PostGolgi yeast: growth inhibition of a yeast mutant, post-Golgi transport screen | post-Golgi transport phenotypic cell assay | inhibition, % at 10 µM | hit rate 0.9% among 98,000;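 note: yeast cells grown in 1536-well plates; yeast grown about 18 h at 30C before absorbance read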
PLAP activator: human PLAP activation. hit rate 1.2% among 96,000. purified PLAP enzyme, luminescent substrate read-out; active compounds read high. activation fold at 20 µM. P05187. AID 696; in the data active = activation fold above about 2
DAT uptake mod: changed human dopamine transporter uptake under cocaine IC80; LLC-PK1 hDAT cells, [14C]-dopamine uptake with cocaine IC80; actives deviate in either direction; Q01959; B-score at 10 µM; hit rate 1.3% among 110,000; AID 449768;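 active = Z score or B-score, a plate-position-corrected score, falls beyond the plate's 99.7% confidence bounds, in either direction; inactive = both scores lie inside the 99.7% bounds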;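 note: scored against the spread of the other compound wells on the same plate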
Cav3 T inh: inhibitors of human Cav3.2 T-type calcium channel | O95180 | Cav3.2-expressing cells, Fluo-4 calcium fluorescence FDSS; active compounds read low | B-score at 10 µM | hit rate 4% among 100,000;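 active = single-dose well whose peak fluorescence ratio is a statistical outlier from its plate by either plate-standardised score or position-corrected B-score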
Starred values were filed as active, the others as inactive; . = no result shown. Cut-off read from the data, not from the text of the source, unless noted: active = inhibition above about 30%; inactive = the rest.

SMILES | PostGolgi ctrl | PostGolgi yeast | PLAP activator | DAT uptake mod | Cav3 T inh
Cc1ccc(C(=O)N2CCN(C)CC2)cc1S(=O)(=O)N1CCCCC1 | 4 | -2 | 1 | -0.18 | 1.7
CCc1ccc2nc(N3C(=O)C(O)=C(C(=O)c4ccco4)C3c3cccs3)sc2c1 (stereo not given) | 36* | -3 | . | -0.11 | -4.3*
C=CCNC(=O)c1onc(CSc2cccc(OC)c2)c1C(=O)O | 7 | -2 | 1 | -0.97 | 0.62
Cc1ccccc1NCCNc1ccccc1C | 2 | -5 | 0.8 | 0.48 | -0.54
OCCNc1ncnc2c1c(-c1ccccc1)c(-c1ccccc1)n2Cc1ccco1 | 33* | 27 | 2* | 0.44 | -5*
C=CCNc1nc(Nc2ccc(-c3nc4ccccc4o3)cc2)nc(N2CCOCC2)n1 | 23 | 0 | 1.9 | 0.32 | -0.069
Cc1ccc(OCc2nnc(SCC(=O)c3cccc([N+](=O)[O-])c3)n2C)cc1 | -4 | 2 | 1.1 | -0.17 | 0.15
O=C(c1ccc(COc2ccccc2Br)cc1)N1CCCCC1 | 27 | -5 | 1.9 | -0.28 | .
Cc1cccn2c(=O)c3cc(C#N)c(=NC(=O)c4ccncc4)n(CCCOC(C)C)c3nc12 | 4 | 7 | 1.7 | 2.4* | -0.77
C=CCSc1nnc(-c2nnc(SCC=C)n2-c2ccccc2)n1-c1ccccc1 | 33* | 6 | 1.1 | 0.69 | -1.6
CCOc1ccc(-c2[nH]ncc2Oc2ccccc2OCC)c(O)c1 | 57* | 91* | 2.5* | 0.16 | -2.8
CCOC(=O)C1C(=O)CC(C)(O)C(C(=O)OCC)C1c1ccccc1OC (stereo not given) | 7 | -4 | 1 | 0.86 | -0.066
COc1cc(O)c(C(CCN2CCCC(C)C2)c2ccc3c(c2)OCO3)c(OC)c1 (stereo not given) | . | . | . | 0.27 | -1.4
CCCCOc1ccc(NC2=NC3(CCCC3)N=C(N)N2)cc1 | 9 | -2 | 1.5 | . | 1
CCOc1ccc2noc3c2c1C(=O)c1ccccc1-3 | -7 | -2 | 1.1 | 0.2 | -5.7*
CCn1c(SCC(=O)Nc2nc(-c3ccc(C)cc3)cs2)nnc1-c1ccccc1 | -1 | -4 | 1.2 | 0.13 | -1.8
O=C(N/N=C/c1ccccn1)C1CC1 | 2 | 1 | 1.6 | -2.2 | .
c1ccc(OCCSc2nc3ccccc3[nH]2)cc1 | . | . | . | -0.031 | -3.6*
Cc1cc(C)cc(N=c2c([N+](=O)[O-])nn(-c3cccc(Cl)c3)n2O)c1 | 28 | 6 | 0.7 | -1.3 | -0.82
CCOc1ccccc1CNc1ccc(N2CCOCC2)c(C(=O)O)c1 | 2 | 9 | 1.1 | 0.016 | 2.1
Cn1c(=O)c2c(nc(SCc3ccccc3)n2Cc2ccc(Cl)cc2)n(C)c1=O | . | . | . | 0.34 | -4.4*
CC(C)c1ccc(NC(=O)COc2ccc(S(=O)(=O)N3CCOCC3)cc2)cc1 | 2 | -10 | 0.9 | -0.69 | -0.028
COC(=O)c1cc(=O)n(CCc2ccccc2F)c(=Nc2ccc(F)c(Cl)c2)s1 | 17 | 3 | 0.7 | 1.7 | -3.5*
COc1ccc2[nH]c(=O)c(C(c3nnnn3C3CCCC3)N3CCN(Cc4ccc5c(c4)OCO5)CC3)cc2c1 (stereo not given) | 11 | 1 | 2* | 2 | -1.5
COC(=O)c1cc(-c2ccccc2)n(CC(=O)O)c1C | 3 | 3 | 1.1 | -0.029 | .
SMILES | PostGolgi ctrl | PostGolgi yeast | PLAP activator | DAT uptake mod | Cav3 T inh
CN(CC(=O)N1CCN(c2ccccc2)CC1)S(=O)(=O)c1cnc[nH]1 | 36* | 3 | 1.2 | -0.42 | 0.5
COc1ccccc1Nc1nc(N)nc(CN2CCc3ccccc3C2)n1 | . | . | . | 0.82 | -0.38
O=C(CSc1nnc(Cc2cccs2)n1C1CCCCC1)N1CCCc2ccccc21 | 11 | 6 | 1.8 | 2.2* | -7.2*
COc1cc(OC)c(C2N(c3ccc(Cl)cc3)C(=O)C3CCCN32)cc1OC (stereo not given) | 13 | -6 | 1.4 | 0.54 | -0.52
CCCCn1c(C(C)NC(=O)CC)nc2ccccc21 (stereo not given) | -3 | 0 | 1.1 | -1.1 | 1.1
Nc1nc(SCC(=O)Nc2ccccc2Sc2ccccc2)n[nH]1 | 7 | -4 | 2.3* | -0.34 | -0.051
O=S(=O)(Nc1nc2ccccc2s1)c1ccc(Br)s1 | 33* | -1 | 1.4 | -3.9* | -3.3
COC(=O)CCN(C(=O)C12CC3CC(CC(C3)C1)C2)c1ccccn1 | 1 | 17 | 1.9 | 0.088 | 0.6
CCOC(=O)c1ccc2c(c1)N(Cc1ccccc1C)C(=O)c1ccccc1S2=O (stereo not given) | 31* | 2 | . | . | .
C=CCOc1ccc(Br)cc1/C=N/O | -7 | 2 | 0.9 | 0.38 | -3.9*
CCO[C@@H]1OC(C(=O)O)=C[C@H](c2ccc(Br)cc2)[C@H]1CCCO | . | . | . | -0.24 | 0.19
CCS(=O)(=O)C(=C1Nc2ccccc2N1)S(=O)(=O)CC | . | . | . | -0.89 | -0.026
CCN(CC)c1ccc2cc(NC(=O)CCC(=O)O)c(=O)oc2c1 | 2 | 2 | 0.9 | -0.41 | -3.1
O=C(Nc1ccccc1-c1nnc(SCc2ccc(Cl)cc2)o1)c1ccccc1 | -3 | 22 | 1 | -1.1 | -4.2*
CCOc1cc(-c2c(C#N)c(=O)[nH]c3c2c(C)nn3-c2ccc(F)cc2)ccc1O | 2 | -6 | 1.4 | . | -2.6
CCCC(=O)Nc1ccc(S(=O)(=O)N2CCOCC2)cc1 | . | . | . | 0.92 | 0.41
Nc1nnc(SCC(=O)c2ccccc2)s1 | 3 | 26 | 0.9 | -0.86 | 0.37
Cc1csc(NC(=O)C2CCN(S(=O)(=O)c3ccc4c(c3)oc(=O)n4C)CC2)n1 | 10 | 1 | 1.1 | 0.94 | .
COC(=O)c1ccc(CSc2nc3cc(Cl)ccc3s2)o1 | 12 | -1 | 0.9 | -0.77 | -0.33
C/C(CCc1oc2ccccc2c1-c1ccc(C)o1)=N/O | 47* | 12 | 1.2 | 0.17 | .
CC(C)[C@H](NC(=O)OC(C)(C)C)c1nnc(S(=O)(=O)Cc2c(F)cccc2Cl)o1 | . | . | 1.2 | 0.64 | -1.2
O=C(CSc1nnc(-c2ccncc2)n1Cc1ccco1)OC1CCCCC1 | 8 | -1 | 1.7 | 0.027 | -0.071
O=C(Nc1ccc(Cl)c(Cl)c1)C1=Cc2ccccc2OC1 | 42* | 9 | 0.8 | -1.1 | -0.63
COc1ccccc1Cn1c(=O)c2ccccc2n2c(Sc3ncnc4sccc34)nnc12 | 42* | 11 | 1.3 | 0.42 | 1.6
Cc1ccc(C(C(=O)NC2CCCC2)N(Cc2ccc3c(c2)OCO3)C(=O)Cc2cccs2)cc1 (stereo not given) | . | . | . | -0.64 | -0.23
C/C(NC1CCCCC1)=C(/C#N)C(=O)NCCN1CCOCC1 | 20 | 6 | 1.4 | -0.071 | 0.13
CCOC(=O)N1CCN(c2c(F)cc3[nH]c(=S)[nH]c3c2Br)CC1 | 33* | 1 | 1.2 | 0.075 | -0.12
Cc1onc(-c2ccccc2)c1C(=O)N1CC(C)OC(C)C1 (stereo not given) | 22 | 1 | 1 | 0.91 | 0.22
CCOc1cc(/C=C2\C(=O)N(c3nc(-c4ccc(Br)cc4)cs3)N=C2c2ccccc2)ccc1O | 31* | 1 | 0.6 | . | .
COc1ccc(-c2cc(-c3ccc(OC)c(OC)c3)n[nH]2)c(O)c1 | 4 | -12 | 2.2* | 0.0039 | -0.044

Screening results as filed in PubChem.
